Tests used:
Experiment in all cases: PBM binding z-score (relative to random genomic background probes); higher = stronger binding; sequences stand for … in GC…GCGATTGACAGCGTAGAATGAAGG
[1] = tested on: FXR:RXRa (NR concentration 270 nM, RXRa partner concentration 90 nM)
In short: (§1)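 Each nuclear receptor dimer, without ligand, was incubated for 1 h on custom Agilent 4×180K protein-binding microarrays. Binding was detected with antibodies against each partner (one per run), and scanned fluorescence was regression-normalized. The binding z-scores are referenced to random human genomic background probes.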

[2] = tested on: LXRa:RXRa (NR concentration 270 nM, RXRa partner concentration 90 nM)
In short: as §1

[3] = tested on: LXRa homodimer (NR concentration 270 nM)
In short: as §1

[4] = tested on: LXRb:RXRa (NR concentration 270 nM, RXRa partner concentration 90 nM)
In short: as §1

[5] = tested on: LXRb homodimer (NR concentration 270 nM)
In short: as §1

[6] = tested on: PPARa:RXRa (NR concentration 270 nM, RXRa partner concentration 90 nM)
In short: as §1

[7] = tested on: PPARg:RXRa (NR concentration 180 nM, RXRa partner concentration 90 nM)
In short: as §1

[8] = tested on: PPARg:RXRa 270nM:90nM, anti-RXR (NR concentration 270 nM, RXRa partner concentration 90 nM)
In short: as §1

[9] = tested on: PPARg:RXRa 30nM:10nM, anti-RXR (NR concentration 30 nM, RXRa partner concentration 10 nM)
In short: as §1

[10] = tested on: PPARg:RXRa 90nM:30nM, anti-RXR (NR concentration 90 nM, RXRa partner concentration 30 nM)
In short: as §1

| Sequence | PBM binding z-score [1] | PBM binding z-score [2] | PBM binding z-score [3] | PBM binding z-score [4] | PBM binding z-score [5] | PBM binding z-score [6] | PBM binding z-score [7] | PBM binding z-score [8] | PBM binding z-score [9] | PBM binding z-score [10] |
| --- | --- | --- | --- | --- | --- | --- | --- | --- | --- | --- |
| CTCGAAAGGTCGGTAGAGGTGAGTATACGGATAA | 2.48 | 2.01 | 0.0371 | 1.32 | -0.315 | 2.86 | 1.02 | 1.75 | 0.538 | 0.994 |
| TCATGTAGGTAAAAGGTGAAAGTCGGTGTGGTAA | 1.69 | 1.64 | 0.309 | 1.98 | 0.274 | 5.78 | 9.58 | 8.82 | 8.8 | 9.11 |
| TCATATAGGTAATAGAGGTGAAAGTCGGCATCTA | 1.47 | 1.99 | 0.555 | 1.43 | 0.0572 | 2.96 | 2.3 | 3.61 | 4.55 | 4.02 |
| CCTGCAAGGTCAATGGTCAGCTAAAGCAGCTCGC | 6.55 | 4.95 | 0.264 | 3.63 | 0.38 | 5.21 | 4.22 | 4.88 | 1.21 | 3.68 |
| CCTACTGGGCCATAAGGTCATTGATATCAACGTT | 3.03 | 3.09 | 1.89 | 3.17 | 0.0476 | 4.14 | 4.49 | 4.98 | 3.38 | 4.64 |
| TCATATAGGTAAGTGCTAGGTGAAAGTCCGATCT | 0.366 | 0.752 | 0.094 | 0.207 | 0.122 | 0.896 | 0.556 | 2.06 | 3.39 | 2.49 |
| CGAACTAGGTCATCCAGGACAGTAAATACATTGA | 4.22 | 2.79 | 0.899 | 2.36 | 0.21 | 4.68 | 7.87 | 6.33 | 3.68 | 5.68 |
| CGAACTCGGTCATCCAGGACAGTGAATACATTGA | 1.39 | 0.744 | 0.283 | 0.275 | -0.494 | 0.964 | 1.14 | 0.895 | 0.134 | 0.455 |
| TTACCAAGGTGAAAGGACGTTGATGCACGCCTTG | 0.449 | 0.351 | -0.414 | 0.198 | -0.801 | 1.72 | 2.29 | 3.48 | 1.96 | 3.14 |
| ATATGTAGGGTATCGGGTCATTCAGTTTGCGCAT | 2.08 | 2.17 | 1.58 | 3.25 | 1.84 | 4.3 | 5.64 | 5.05 | 2.42 | 4.32 |
| GCTAGTTGGTCAGTAAAAGGTCACATACCGGTCG | 2.76 | 4.16 | 4.82 | 4.01 | 0.816 | 4.22 | 2.57 | 4.42 | 2.3 | 3.92 |
| TCGATTAGTTGAAGGGCAACCGACGAGTCCGTTT | 0.259 | 0.194 | -0.152 | 0.106 | -0.503 | 0.295 | -0.114 | 1.19 | 2.74 | 1.85 |
| CGTCCTAGGTCAAAGGTCAGTGAAGAGATGACGG | 7.08 | 5.88 | 2.24 | 5.52 | 0.881 | 6.8 | 11 | 9.26 | 9.03 | 10.2 |
| AACTCTAGGTAACCAAGTTCAGTGAATGCCGAAC | 0.211 | 0.537 | 0.474 | 0.24 | 0.213 | 0.878 | 0.528 | 0.367 | -0.222 | 0.0109 |
| CAAACTAGGTCACGAAAGGTCAATGTCGAATGAC | 7.08 | 7.86 | 6.57 | 7.03 | 1.87 | 6.73 | 10.3 | 8.29 | 6.83 | 8.33 |
| TTACCAAGGTGAGCTGAGGTCGTTGCTCCAACTC | 1.27 | 1.21 | -0.608 | 0.819 | -1.17 | 1.42 | -0.334 | 0.661 | -0.351 | 0.141 |
| ATCGAAAGGTCGGCGAGGTGAGTATACACCGTTT | 3.23 | 2.52 | -0.167 | 1.9 | 0.199 | 3.76 | 1.57 | 2.25 | 0.34 | 1.11 |
| GCTTGTCGATCAAGGTTAAGAAAGACTAAGCTAA | 0.467 | 0.896 | -0.687 | 0.589 | -0.963 | 1.17 | -0.154 | 0.57 | 0.0048 | 0.112 |
| ATATGTAGGTTAGCTAGGGTCATTCAGACTAGGC | 4.45 | 5.22 | 1.89 | 3.59 | 0.624 | 4.36 | 4.65 | 4.41 | 2.3 | 3.61 |
| CCGACTGGGACATAAGGTTACCATAAGCCAGCCC | 0.338 | 2.04 | 0.14 | 0.621 | -0.915 | 1.21 | 1.61 | 2.59 | 0.545 | 1.96 |
| CCGACTGGGCCAGAAAGGTTACCATACCATCCGG | 0.387 | 0.792 | -0.182 | 0.895 | -0.545 | 1.88 | 0.92 | 0.91 | 0.0101 | 0.541 |
| GATACAGGGTCAAGACCAGAGTACGCGTATTGAT | 6.27 | 3.79 | 0.0908 | 3.63 | 0.0748 | 5.37 | 5.25 | 4.91 | 1.75 | 3.56 |
| GCTAGTTGGTCAGTAAAAGGTCCCACACCGGTCG | -0.338 | -0.272 | -0.431 | -0.485 | -0.39 | -0.0763 | -0.0473 | 0.383 | -0.539 | -0.225 |
| CCGAGGAGGTTATGGGGCATTCAGGCAACGGTGA | 1.52 | 1.44 | 0.15 | 1.86 | -0.173 | 2.84 | 1.66 | 2.11 | 0.0714 | 1.39 |

Source: the supplement of paper PMC6555819
